Results from PubChem BioAssay AID602163 (The Scripps Research Institute Molecular Screening Center, 2012).
Several values for one entry are separate records, joined by “and”; a condition that tells them apart may be missing. Equal values may be shown once. The campaign covered roughly 360,000 compounds. About 1,100 (0.31%) were called active. The entries come from a sample that favours actives as a whole. A number with no mark means an inactive call. No stated cut-off is given here; in the data, active means activation above about 7.5%; inactive means the rest.

These compounds were tested on Methionine sulfoxide reductase A (Bos taurus) (assay: activation of methionine sulfoxide reductase A – biochemical, absorbance, bovine, HTS, primary screen (AID 602163;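 further: 0% = vehicle and 100% = reference activator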)). Settings: purified bovine MsrA, absorbance read-out; at 10.6 µM; stronger effect = higher value.
`CCOC(=O)C1CCN(C(=O)C2CCN(S(=O)(=O)c3c(C)noc3C)CC2)CC1` showed an activation of -0.14%. In the case of `COC(=O)c1ccccc1NC(=O)C1(S(=O)(=O)c2ccc(Cl)cc2)CC1`, the activation is reported as -4.86%. `S=c1nccc(-c2cc(Cl)sc2Cl)[nH]1` was tested, and the activation was -10.9%. `O=C(c1ccco1)N1CCN(CCOc2ccccc2)CC1` was tested, and the activation was -3.77%. In the case of `CCOCCCNCc1ccc(OCc2ccc(F)cc2)c(OC)c1`, the activation is reported as -0.52%. With `Nc1ccn(C2CC(O)C(CO)O2)c(=O)n1` (stereo unspecified) the activation was -1.31%. With `CC1=NNC(=O)C1CCC(=O)N/N=C\c1cccc(Cl)c1` (stereo unspecified) the activation was -5.62%. `Cn1nnnc1SCC(=O)N1CCN(Cc2ccccc2)CC1` was tested, and the activation was 10.8% (active). `O=C(Cc1ccc(F)cc1)NC1CCCC1` gave an activation of -5.09%. Compound `CN1CCN(c2ccc3c(c2)OC[C@H](Cc2ccccc2)NS3(=O)=O)CC1` has an activation of -2%. With `CCOC(=O)C1CCN(C(=O)c2cccc(S(=O)(=O)N(CC)c3ccccc3)c2)CC1` the activation was -8.63%. For `CSCCC1NC(=O)N(CC(=O)Nc2cccc(S(=O)(=O)N3CCCCCC3)c2)C1=O` (stereo unspecified), the activation was 15.5% (active). With `CC1(C)CC(=O)C(C=NCc2cccnc2)=C(O)C1` the activation was -1.39%. `CCOc1ccc2[nH]c(=S)sc2c1` was tested, and the activation was 8.43% (active). In the case of `COc1ccc(C(=O)COC(=O)c2ccc([N+](=O)[O-])s2)cc1OC`, the activation is reported as 12.4% (active). `COc1cc(C)nc(N2CCCC(C(=O)NCC(C)C)C2)n1` (stereo unspecified) was tested, and the activation was -8.78%. With `COc1cc(OC)cc(-c2c(C#Cc3ccsc3)c3cc(-c4ccc(SC)cc4)ccc3n2C)c1` the activation was -0.65%. For `CN1C(=O)c2ccccc2C(C(=O)NCCCN2CCCC2)C1c1c[nH]c2ccccc12` (stereo unspecified), the activation was -1.12%. For `CCOc1cccc(-n2nnnc2-c2ccc(OC)cc2)c1`, the activation was 15.8% (active). In the case of `COc1cc(C(=O)OCC(=O)NC23CC4CC(CC(C4)C2)C3)cc(OC)c1OC`, the activation is reported as -1.08%. With `O=C(O)CC(CC(=O)N1CCOCC1)c1ccccc1` (stereo unspecified) the activation was -2.3%. With `COc1ccc(C(CNC(=O)c2cc3c(s2)CCCC3)N2CCOCC2)cc1` (stereo unspecified) the activation was 9.37% (active). For `CCS(=O)(=O)c1ccc2c(c1)N(S(=O)(=O)c1ccccc1)CC(C(=O)O)O2` (stereo unspecified), the activation was -3.49%. `COc1ccccc1-n1cn[nH]c1=S` was tested, and the activation was 9.25% (active). In the case of `COc1ccc2nc(N3CCCC(O)C3)c(C#N)cc2c1` (stereo unspecified), the activation is reported as 19.6% (active). `Cc1ccc(COC(=O)CN2C(=O)NC3(CCCC3)C2=O)cc1` was tested, and the activation was 10.9% (active). `COC(=O)C1CCN(C(=O)COC(=O)c2cc(S(=O)(=O)N3CCOCC3)ccc2C)CC1` was tested, and the activation was -0.23%. With `O=C(OCC(=O)N1CCc2ccccc21)C1CCCN1S(=O)(=O)c1ccc(Cl)cc1` (stereo unspecified) the activation was -1.01%. `Cc1nc(NNC(=O)c2ccccc2)cc(-c2ccccc2)n1` showed an activation of 1.76%. `COc1cc(OC)c(C(=O)NCc2ccc3c(c2)OCO3)cc1OC` was tested, and the activation was 9.15% (active). In the case of `O=C(O)Cc1ccc(NC(=O)C2CCCCC2C(=O)O)cc1` (stereo unspecified), the activation is reported as 8.45% (active). Compound `O=c1onc(-c2cccs2)n1Cc1ccccc1` has an activation of -2.25%. `O=C(O)C1OC(C(=O)O)C2C1C(F)(F)C2(F)F` (stereo unspecified) showed an activation of 0.7%. Compound `COc1ccc(NC(=O)NCc2ccc3c(c2)OCO3)c(OC)c1` has an activation of -3.53%. In the case of `COc1ccc(OC)c(NC(=O)COC(=O)Cc2ccsc2)c1`, the activation is reported as -3.82%. In the case of `O=C(CCN1CCN(c2ccccc2)CC1)NNC(=S)Nc1ccccc1`, the activation is reported as 12.7% (active). In the case of `COc1ccccc1CNC(=O)c1cc(-c2cc(F)ccc2OC)n[nH]1`, the activation is reported as 1.13%. Compound `O=C(Nc1ccc2c(c1)OCCO2)C(c1ccc(F)cc1)N1CCCCC1` (stereo unspecified) has an activation of -9.07%. With `O=C(Nc1c(Br)cc2c(c1Br)Cc1cc([N+](=O)[O-])ccc1-2)C(Cl)Cl` the activation was -0.8%. In the case of `COC(=O)c1ccc(NC(=O)CSc2nnc(Cc3cccn3C)n2-c2ccc(F)cc2)cc1`, the activation is reported as -0.87%. For `CCOC(=O)[C@H]1Nc2ccc(Cl)cc2[C@@H]2[C@H]1C1CC(c3ccccc31)N2C(=O)OCc1ccccc1` (stereo partly specified), the activation was -4.81%. Compound `C=C(C)C1CC=C(C)/C(=N\NC(=O)CNc2ccccc2OC)C1` (stereo unspecified) has an activation of -4.34%. For `CCCCNC(=O)OCCSCCS(=O)(=O)c1ccc(Cl)cc1`, the activation was -0.48%. Work on `COc1ccccc1NC(=O)CCN1CCN(c2ccc(Cl)cc2)CC1` yielded an activation of -3.09%. With `CN(C)S(=O)(=O)c1ccc(NC(=O)COC(=O)c2n[nH]c3ccccc23)cc1` the activation was 14.2% (active). `Nn1c(SCC(=O)Nc2ccc3c(c2)CCC3)nnc1C1CC1` was tested, and the activation was 0.99%. In the case of `COc1ccc(C2=NN(C(=O)CSc3nc(=O)n4ccc(C)cc4n3)C(c3ccc(C)cc3)C2)cc1` (stereo unspecified), the activation is reported as -4.23%. With `Cc1ccc(SCC(=O)c2cc(C)c(OC(=S)N(C)C)c(C)c2)cc1` the activation was 1.83%. For `O=C(CN1CCN(c2ccc(O)cc2)CC1)Nc1ccc(-c2ccccc2)cc1`, the activation was -3.19%. With `CC1(C)SC2C(NC(=O)COc3ccccc3)C(=O)N2C1C(=O)O` (stereo unspecified) the activation was -2.47% and -3.56%. Compound `C=CCN1C(=O)C2(OCCCO2)c2cccc(Cl)c21` has an activation of -1.83%. Compound `O=C1CCC(C(=O)N2CCC(O)(c3ccccc3)CC2)CN1CCc1ccccc1` (stereo unspecified) has an activation of -3.3%. `COc1ccc(NC(=O)CN(C)C(=O)/C=C/c2cn(Cc3ccccc3)nc2-c2cccnc2)cc1` showed an activation of -3.42%. For `O=C(NC1CCCC1)C1c2ccccc2OCC(=O)N1Cc1ccccc1` (stereo unspecified), the activation was -2.39%. `COc1ccc(CN(C)C(=O)Cc2c[nH]c3ccccc23)c(OC)c1OC` was tested, and the activation was -0.09%. With `COc1cccc(/C=C/C(=O)OCC(=O)N2CCN(c3ccccc3)CC2)c1` the activation was -1.19%. Work on `CCOc1ccccc1NC(=O)C1CCCN(C(=O)Nc2ccccc2)C1` (stereo unspecified) yielded an activation of -2.87%. Work on `COc1ccc(Cl)cc1NS(=O)(=O)c1cccc(C(=O)NC2CCC(O)CC2)c1` (stereo unspecified) yielded an activation of -0.8%. `C=CCn1c(SCC(=O)/C(C#N)=C(\C)N)nc2sc(C)c(C)c2c1=O` was tested, and the activation was -12.1%. `CC(C)COC(=O)n1c(=O)oc2ccc(S(=O)(=O)N3CCCCC3)cc21` gave an activation of -0.43%. For `COc1cc(NC(=O)COC(=O)c2ccc([N+](=O)[O-])s2)cc(OC)c1OC`, the activation was 10.6% (active). `COc1cc(F)c(C2=CC(=O)CC(C)(C)C2)cc1F` gave an activation of -3.81%. With `Cc1ccc2c(CC(=O)NCc3cccs3)coc2c1` the activation was -2.6%. For `CCOC(=O)c1cc(-c2ccccc2C)n(Cc2cc(C)no2)n1`, the activation was -2.88%. Compound `Brc1ccc(-c2n(-c3ccccn3)c3ccccc3[n+]2-c2ccccn2)cc1` has an activation of -3.31%. `O=c1oc2ccc(C#CC3(O)CCCCC3)cc2cc1-n1cc(-c2ccsc2)nn1` was tested, and the activation was -0.09%. `COc1ccc(S(=O)(=O)N2CCOCC2)cc1NC(=O)Cc1coc2cc(C)ccc12` was tested, and the activation was -1.58%. In the case of `O=C(CC1(O)C(=O)N(CN2CCOCC2)c2ccccc21)c1ccccc1` (stereo unspecified), the activation is reported as -7.26%. `COc1ccccc1CNC(=O)C1CCN(S(=O)(=O)c2ccc3c(c2)OCCO3)CC1` showed an activation of -2.2%. In the case of `CC(=O)Nc1ccc(NC(=O)C2CCCN(S(=O)(=O)c3ccc(Cl)cc3)C2)cc1` (stereo unspecified), the activation is reported as -1.47%. `CN1CCN(c2ccc(CNS(=O)(=O)c3cccc(F)c3)cc2)CC1` showed an activation of -2.8%. In the case of `COc1ccccc1NC(=O)CSc1nnc(Cc2cccn2C)n1-c1ccc(F)cc1`, the activation is reported as -0.41%. `Cc1ccc(NC(=O)C2CC2c2ccccc2)cc1` (stereo unspecified) was tested, and the activation was 1.6%. `C=CCn1c(SCC(=O)c2c(N)n(C)c(=O)n(C)c2=O)nc2sc(CC)cc2c1=O` was tested, and the activation was 8.63% (active). `COc1ccc(S(=O)(=O)N2CCOCC2)cc1NC(=O)CC1CC2CCC1C2` (stereo unspecified) gave an activation of -3.8%. In the case of `COCc1cccc(-c2csc(C(O)c3ccc(F)cc3)n2)c1` (stereo unspecified), the activation is reported as -2.06%. `O=C1Oc2ccccc2C(=O)/C1=C/c1ccccc1O` showed an activation of -0.91%. `CN(/C(=N/S(=O)(=O)c1cccs1)c1ccccc1)c1ccc(O)cc1` showed an activation of -3.66%. `Cn1c(CCCOc2ccc(Cl)cc2Cl)n[nH]c1=S` was tested, and the activation was -3.29%. `O=C(c1ccco1)N1CCN(C(=S)Nc2cc(F)cc(F)c2)CC1` was tested, and the activation was -6.94%. `COc1ccc(C(=O)OCC(=O)c2ccc(Cl)s2)c(OC)c1OC` showed an activation of -1.71%. Compound `COc1ccccc1C(=O)Nc1ccc(OCC(=O)N2CCCCC2)cc1` has an activation of -2.88%. `N=c1c2c3c(sc2ncn1CCCN1CCOCC1)CCCCC3` gave an activation of -6.06%. `CCOC(=O)Cc1csc(NC(=O)CSc2nnc(-c3cccnc3)n2Cc2ccco2)n1` was tested, and the activation was -2.57%. For `O=c1c2cc(Br)ccc2nc(-c2cccc(Cl)c2)n1O`, the activation was 8.68% (active). `CCOc1ccc(C(C)=O)cc1COC(=O)CN1C(=O)NC2(CCCC2)C1=O` showed an activation of -2.45%. In the case of `O=C1[C@@H]2C(Cc3ccc(O)cc3)NC3(C(=O)Nc4ccc(F)cc43)[C@@H]2C(=O)N1c1ccc(F)cc1` (stereo partly specified), the activation is reported as -1.38%. In the case of `CC(C)Cn1cnc2c(SCc3ccc(Cl)cc3)nc(N)nc21`, the activation is reported as -1.84%. Work on `O=C(Nc1ccccc1)c1nnsc1S(=O)(=O)c1ccc(Cl)cc1` yielded an activation of -11.8%. In the case of `Cc1ccc(S(=O)(=O)n2nc(OC(=O)C(C)(C)C)cc2N)cc1`, the activation is reported as 19.7% (active). With `COC(=O)CN1C(=O)C(O)=C(C(C)=O)C1c1ccc([N+](=O)[O-])cc1` (stereo unspecified) the activation was 8.27% (active). Work on `O=c1[nH]snc1-c1c(Cl)cccc1Cl` yielded an activation of -0.32%. With `COc1cc(NC(=O)COC(=O)c2cnc(C)cn2)c(C)cc1[N+](=O)[O-]` the activation was -4.41%. Compound `Cc1ccc(C(=O)COC(=O)CCN2C(=O)C3C4CC(C(Br)C4Br)C3C2=O)cc1` (stereo unspecified) has an activation of -3.01%. `COCC(=O)Nc1c(I)c(C(=O)NCC(O)CO)c(I)c(C(=O)N(C)CC(O)CO)c1I` (stereo unspecified) gave an activation of -1.2%. `CC1=NN(C(=O)Cc2ccc(C)cc2)C(O)(c2cccnc2)C1` (stereo unspecified) was tested, and the activation was 0.86%.
